Screening data as filed in PubChem BioAssay.
KDM4E inh – qHTS Assay for Inhibitors of Human Jumonji Domain Containing 2E (JMJD2E) | JMJD2E catalytic domain, FDH-coupled NADH fluorescence (FDH is formaldehyde dehydrogenase) | 1.6% of 230,000 active | Potency, µM (doses to about 57.1 µM), actives largely listed as inhibitors | AID 2147, 2009; active means well fitted inhibition curve with a large enough effect, not every such curve was filed as active; inconclusive means small, poorly fitted or top-dose-only effect, or another doubt; inactive means no such curve, though single readings can be large or run the other way; further: nearly all actives have a fitted effect of over 50% in size
Target sequence (B2RXH2 1-337 limits assumed): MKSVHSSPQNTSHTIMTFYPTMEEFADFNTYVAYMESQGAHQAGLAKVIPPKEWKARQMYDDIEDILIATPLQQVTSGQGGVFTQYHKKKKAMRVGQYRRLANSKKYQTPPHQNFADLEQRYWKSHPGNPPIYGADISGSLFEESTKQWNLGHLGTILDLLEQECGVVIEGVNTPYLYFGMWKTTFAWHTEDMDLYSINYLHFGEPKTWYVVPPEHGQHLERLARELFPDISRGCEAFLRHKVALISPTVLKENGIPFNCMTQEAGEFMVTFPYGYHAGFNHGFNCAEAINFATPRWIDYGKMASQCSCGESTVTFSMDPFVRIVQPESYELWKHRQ
Tau fibril FP – qHTS for Inhibitors of Tau Fibril Formation, Fluorescence Polarization. Microtubule-associated protein tau (Homo sapiens), P10636. K18 P301L tau heparin fibrillization, Alexa594 FP, 6 h. Potency, µM (doses to about 57.7 µM), usual class: inhibitors. 0.39% of 280,000 active. AID 1468, 2008; further: nearly all actives have a fitted effect of over 55% in size
Target sequence (P10636 561-689 P618L limits assumed): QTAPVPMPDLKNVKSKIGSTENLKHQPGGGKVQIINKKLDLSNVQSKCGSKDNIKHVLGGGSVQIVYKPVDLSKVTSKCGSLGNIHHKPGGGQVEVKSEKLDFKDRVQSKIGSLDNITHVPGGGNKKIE
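Steps: dispense K18 P301L tau (15 uM plus 0.24 uM Alexa 594 tracer, final) in pH 7 sodium acetate; add compound; add heparin (20 uM final); incubate 6 hr, 37 C; add ThT (30 uM final); after 1 hr ambient, read FP.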
Tau fibril ThT – qHTS for Inhibitors of Tau Fibril Formation, Thioflavin T Binding. Microtubule-associated protein tau (Homo sapiens), P10636. recombinant tau K18 P301L, heparin-induced fibrillization, ThT fluorescence. Potency, µM (top dose mostly 57.4 µM), most hits filed as inhibitors. 2.1% of 270,000 active. AID 1460, 2008; further: nearly all actives have a fitted effect of over 55% in size
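ThT emission at 510 nm, taken 1 hr after adding 30 uM dye, quantifies aggregates formed when 20 uM heparin acts on human tau K18 P301L for 6 hr at 37 C.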
Sfp inh – qHTS Assay for Inhibitors of Bacillus subtilis Sfp phosphopantetheinyl transferase (PPTase); Biochemical Sfp PPTase activity, qHTS; Potency, µM, most hits filed as inhibitors; 3.5% of 310,000 active; AID 1490, 2009;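 further: the enzyme is Sfp with the accession as filed and its product quenches rhodamine fluorescence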
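Sfp 15 nM + cpd, 15 min RT; start w/ rhodamine-CoA 5 uM, BHQ-2-YbbR 12.5 uM (final); 50 mM Hepes pH 7.6, 10 mM MgCl2, 0.01% NP-40, 0.01% BSA; read 525/598 nm at 0 and 30 min.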
Tau fluor cs – Counterscreen qHTS for Inhibitors of Tau Fibril Formation, Fluorescence Polarization; tau K18 P301L Alexa594 fluorescence, heparin fibrillization; 0.93% of 280,000 active; Potency, µM (series often up to 57.7 µM); further: nearly all actives have a fitted effect of over 55% in size
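Human tau K18 P301L (15 uM unlabeled, 0.24 uM Alexa 594-labeled) in 100 mM sodium acetate pH 7 with 20 uM heparin, 6 hr at 37 C. ThT 30 uM added, 1 hr ambient; Alexa 594 FP and total fluorescence read at 555/632 nm.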
Coupling enz – qHTS Assay for Inhibitors of Fructose-1,6-bisphosphate Aldolase from Giardia Lamblia: Coupling assay counterscreen; coupling enzyme system counterscreen, AmpLite Red fluorescence; activity change, negative = inhibition, % at 58.2 µM, hits read low; 0.67% of 290,000 active; AID 2472, 2010; in the data active means activity change below about -30%
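Final compound at 57.5 uM, incubated 10 min at RT with coupling enzyme reagent (glyceraldehyde-3-phosphate), then 20 min with substrate and AmpLite Red detection. Fluorescence read at 525/598 nm; tests interference with the coupling assay, not aldolase inhibition.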
Tau fibril TEM – Transmission Electron Microscopy Assay for Inhibitors of Tau Fibrillization | shares compounds with Tau fibril ThT | recombinant tau K18 P301L fibrillization, TEM grading; hits give high values | fibril grade (0 = clumped fibrils, 4 = only tiny pieces) (test concentration not listed) | 70% of 45 active | AID 1719, 2009;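 active means compounds whose electron micrographs showed tau fibrils broken into shorter filaments or fragments, graded high on fibril breakup; inconclusive means micrographs gave an unclear fibril picture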
tau sediment – Sedimentation Assay for Inhibitors of Tau Fibrillization; 50% of 110 active; shares compounds with Tau fibril ThT; recombinant tau K18 P301L (four-repeat tau fragment), sedimentation SDS-PAGE densitometry; AID 1720, 2009; inhibition, % at 100 µM; in the data active means inhibition above about 40%; inconclusive means no clear call, values can overlap the other calls; inactive means below about 18%
Numbers stand for hits; – = inactive; ? = inconclusive; · = no result shown; [ ] = another dose, or the depositor's remark. This is a sample that favours compounds with a hit; in the whole collection about 5.3% have one here. Unless noted, the call rests on the fitted dose curve; in most records, active means well fitted curve in the direction sought with a large enough effect; inconclusive means small, poorly fitted or top-dose-only effect, or another doubt; inactive means no such curve, though single readings can be large; an effect the other way counts as inactive or inconclusive.

SMILES	KDM4E inh	Tau fibril FP	Tau fibril ThT	Sfp inh	Tau fluor cs	Coupling enz	others
C(=Nc1ccc(N2CCOCC2)cc1)c1c[nH]c2ccccc12	?	–	25µM	–	?	–
Cn1nnnc1SCc1csc(Nc2ccccc2)n1	–	–	–	50µM	–	–
COc1ccccc1N1CCN(C(=O)c2ccc(CS(=O)(=O)c3ccccc3OC)o2)CC1	–	–	–	–	–	–
CCOC(=O)CSC1=C(C#N)C(c2ccc(F)cc2)C(C(C)=O)=C(C)N1 (centres undefined)	?	–	?	?	–	-39.3
O=S(=O)(O)CCS	?	?	22µM	–	–	–
COC(=O)C1=C(C(=O)OC)[C@@H]2Nc3ccccc3[C@@]23C[C@@H](C(=O)OC)N(S(=O)(=O)c2ccc(OC)cc2)C3=N1	–[11.4 µM]	–[11.6 µM]	–[11.5 µM]	–	–[11.6 µM]	–
O=C(CSc1nc2ccc(Cl)cc2[nH]1)Nc1ccc2c(c1)CCC2	–	13µM	?	–	?	–
C=CCn1c(N)c(C(=O)NCC2CCCO2)c2nc3ccccc3nc21 (centres undefined)	–	–	–	?	–	-56
COc1cccc(-c2ccc3c(N)c(C(=O)c4ccc(Cl)cc4)sc3n2)c1	·	?	4.47µM	·	2.82µM[quencher]	·
CCCSc1nc2c(c(=O)[nH]c(=O)n2C)n1CC(O)COc1ccccc1 (centres undefined)	–	–	–	–	–	–
COc1cccc(-c2ccc3ncnc(NCc4ccccc4)c3c2)c1	·	·	·	–	·	–
CCOC(=O)c1c(C)oc2c1c(C(c1cccnc1)N1CCCCC1)c(O)c1ccccc12 (centres undefined)	?	–	?	–	?	-36
Cc1cc(NC(=O)COCc2cc(-c3ccc(F)cc3)on2)ccc1Br	·	?	–	·	?	·
COC(=O)CCc1c(C)nc(N)[nH]c1=O	–	–	–	–	–	–
O=C(C1CCCN(Cc2cccnc2)C1)N1CCCCC1 (centres undefined)	–	–	?	50.1µM	–	–
COC(=O)c1ccc(/C=N/Nc2nc(-c3ccc(C)cc3)cs2)cc1	–	–	?	–	–	–
O=C(Cc1ccccc1)Nc1sc2c(c1C(=O)Nc1ccc(Cl)cc1)CCCC2	·	?	8.9µM	·	–	·	Tau fibril TEM=2;tau sediment=61
CCCCN1C(=O)/C(=c2\sc3nc(=O)c(-c4ccccc4)nn3c2=O)c2ccccc21	–	–	?	15.8µM	–	–
CC(=O)c1cccc(NC(=O)c2cc(-c3ccco3)nc3ccccc23)c1	·	·	·	–	·	–
O=C(O)CN1C(=O)/C(=C/C=C/c2ccccc2)SC1=S	–	–	11.2µM	–	–	–
CC1CC=CC2C1C(=O)N(Cc1ccccc1)C2c1ccoc1 (centres undefined)	·	·	·	–	·	–
COc1ccc(Cl)cc1NC(=O)c1c(NCc2ccc(C)o2)sc2c1CCCCC2	·	–	?	·	–	·
Cc1ccc(-c2csc(NC(=O)/C=C/c3ccco3)c2C(=O)O)cc1	?	–	?	28µM	–	–
O=[N+]([O-])c1ccc(Nc2c3ccccc3nc3ccccc23)cc1	?	?	10µM	–	11µM[quencher]	–
